In the library only some 21% were active in any assay of this set; here they are far more common.
AMA1-RON2 inh = qHTS for Inhibitors of AMA1-RON; Towards Development of Antimalarial Drug Lead: Primary Screen; Plasmodium falciparum AMA1 (3D7) - RON2 peptide interaction; AlphaScreen AMA1-biotinylated RON2 peptide binding; Potency, µM (series often up to 58.2 µM), inactives show top-dose activity change, negative = inhibition, most hits filed as inhibitors; actives 0.2% (n = 360,000);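 also: potency is read from the fitted curve at half-maximal effect; 0% = vehicle wells and -100% = peptide control; nearly all actives have a fitted effect of over 45% in size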
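AMA1 (3D7) with his tag at 25 nM final met compounds first, then biotinylated RON2 peptide at 25 nM; detection used donor plus acceptor beads, 10 µg/mL apiece, read by AlphaScreen after 30 min at room temperature.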
HCV inh = qHTS Assay for Inhibitors of Hepatitis C Virus (HCV) | Huh7.5.1 HCVcc-Cre infection, luciferase reporter, 44 h | actives 3.4% (n = 340,000) | Potency, µM (series often up to 41.8 µM), for the others: top-dose activity change, negative = inhibition, most hits filed as inhibitors; also: potency is read from the fitted curve at half-maximal effect; % is scaled to controls: 0 for no effect and ±100 for the full control effect
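1,000 cells/well; 4 h culture; + compound; + HCVcc-Cre (~0.5 moi); 44 h; luciferase substrate, RT 15 min; read 15 sec.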
Shiga toxin inh = A qHTS for Small Molecule Inhibitors of Shiga Toxin; Vero cells, Shiga toxin protein synthesis inhibition reporter; inhibition, % at 38.7 µM; actives 9.2% (n = 290,000); AID 2315, 2010; in the data active = inhibition mostly above about 28%, no sharp cut-off; inactive = mostly below about 43%; also: 0% is about no effect
CHX counter = Cycloheximide Counterscreen for Small Molecule Inhibitors of Shiga Toxin; max response, %; cell reporter, cycloheximide protein synthesis inhibition counterscreen; actives 12% (n = 300,000); in the data active = max response mostly above about 13%, no sharp cut-off; inactive = mostly below about 14%; also: read at 38.3 µM for the half of the compounds with a filed dose; 0% is about no effect
Pf growth 96h = Primary qHTS for delayed death inhibitors of the malarial parasite plastid, 96 hour incubation; P. falciparum luciferase reporter growth, 96 h; Potency, µM (series often up to 28.7 µM), inactives show top-dose activity change, negative = inhibition, most hits filed as inhibitors; actives 6.9% (n = 320,000); also: potency is read from the fitted curve at half-maximal effect; % is scaled to controls: 0 for no effect and ±100 for the full control effect
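Two-generation exposure (96 h) targets delayed-death phenotype. Reporter parasites carrying integrated firefly luciferase, in red cells at 2% hematocrit and 0.05% parasitemia final, kept at 37 C, 5% CO2; luminescence loss indicates inhibition.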
Pf growth 48h = Primary qHTS for delayed death inhibitors of the malarial parasite plastid, 48 hour incubation. AID 504832, 2011. Potency, µM (series often up to 28.7 µM), without a hit: at the highest dose activity change, negative = inhibition, actives largely listed as inhibitors. actives 5.9% (n = 310,000). P. falciparum luciferase growth in erythrocytes, 48 h; also: potency is read from the fitted curve at half-maximal effect; % is scaled to controls: 0 for no effect and ±100 for the full control effect
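Firefly luciferase activity from engineered P. falciparum reports growth; inhibitors lower the luminescent signal. Cultures contained 2% hematocrit erythrocytes at 0.1% final parasitemia.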
* hit, by the source's call; [ ] = remark or other dose. Unless noted, calls follow the shape of the dose curve; as a rule, active = well fitted curve in the direction sought with a large enough effect; inconclusive = small, poorly fitted or top-dose-only effect, or another doubt; inactive = no such curve, though single readings can be large; an effect the other way counts as inactive or inconclusive.

How did O=C(NCc1cccc(F)c1)C1CCC(=O)N(CCc2cccc(F)c2)C1 (configuration not stated) do in these assays?
AMA1-RON2 inh: 8%; HCV inh: 0%; Shiga toxin inh: 13; CHX counter: 20*; Pf growth 96h: 31%; Pf growth 48h: -17%

Results for COc1ccc(NCc2ccc3c(c2)OCO3)cc1Cl ?
AMA1-RON2 inh: -19%; HCV inh: 11%; Shiga toxin inh: 43*; CHX counter: 22*; Pf growth 48h: 18%

What do the screens show for `Oc1ccc(-c2cnc3c(Nc4cccc(OC(F)(F)C(F)F)c4)nccn23)cc1`?
AMA1-RON2 inh: 60%

How did CC(=O)Nc1ccc(/C(C)=N/NS(=O)(=O)c2ccccc2)cc1 do in these assays?
AMA1-RON2 inh: 16%; HCV inh: -1%; Shiga toxin inh: 7; CHX counter: 23*; Pf growth 96h: 46%; Pf growth 48h: 23%

How did CC(C)(C)NC(=O)COc1coc(CN2CCN(Cc3ccccc3)CC2)cc1=O do in these assays?
AMA1-RON2 inh: 10%; HCV inh: -1%; Shiga toxin inh: -4; CHX counter: -1; Pf growth 96h: inconclusive; Pf growth 48h: 0%

Results for CCOc1ccc(NS(=O)(=O)c2ccc(C(=O)NCC3(N(C)C)CCCCC3)cc2)cc1 ?
AMA1-RON2 inh: 0%; HCV inh: inconclusive; Pf growth 96h: 9.3µM*; Pf growth 48h: 8.3µM*

How did CC1CN(C(=O)Nc2ccc(F)cc2F)CC(C)O1 (configuration not stated) do in these assays?
AMA1-RON2 inh: 3%; HCV inh: 12%; Shiga toxin inh: -8; CHX counter: -1; Pf growth 96h: 2%; Pf growth 48h: 22%

What do the screens show for `CCOc1ccc(-c2cc(NC(=O)c3c(F)cccc3F)c(C(=O)O)s2)cc1`?
AMA1-RON2 inh: -22%; HCV inh: 22%; Shiga toxin inh: 40*; CHX counter: 11; Pf growth 96h: 36%; Pf growth 48h: inconclusive

What do the screens show for `COc1ccc(NC(=O)CSc2nnc(Cc3cccn3C)n2-c2ccc(OC)cc2)cc1`?
AMA1-RON2 inh: 3%; HCV inh: -9%; Shiga toxin inh: -17; CHX counter: -3; Pf growth 96h: inconclusive; Pf growth 48h: inconclusive

Results for COc1ccccc1C(=O)Nc1ccc(N2CCN(S(C)(=O)=O)CC2)cc1 ?
AMA1-RON2 inh: -8%; HCV inh: 6%; Shiga toxin inh: 37*; CHX counter: 11; Pf growth 96h: inconclusive; Pf growth 48h: 82%

Results for COc1cc(NC(=O)OCc2ccccc2)c2ncccc2c1 ?
AMA1-RON2 inh: 134%; HCV inh: 14µM*

What do the screens show for `CC(=O)n1cc([C@H]2C=C(C(=O)Nc3ccccc3)O[C@@H](OCCCCO)C2)c2ccccc21`?
AMA1-RON2 inh: -7%; HCV inh: -13%; Shiga toxin inh: 2; CHX counter: 15; Pf growth 96h: inconclusive; Pf growth 48h: 9.3µM*

Results for CCn1c(CC(=O)Nc2ccccc2)nnc1SCC(=O)NC1CCCC1 ?
AMA1-RON2 inh: 11%; HCV inh: 10%; Shiga toxin inh: -7; CHX counter: -7; Pf growth 96h: inconclusive; Pf growth 48h: 1%

Results for Cc1ccc(C2C3=C(CC(C)(C)CC3=O)NC3=C2C(=O)c2ccccc23)cc1 (configuration not stated) ?
AMA1-RON2 inh: inconclusive; HCV inh: inconclusive; Shiga toxin inh: -3; CHX counter: -3; Pf growth 96h: 1.9µM*; Pf growth 48h: 5.2µM*

What do the screens show for `COc1ccc(C(C#N)N2N=C(C)CC2c2ccccc2)cc1OC` (configuration not stated)?
AMA1-RON2 inh: 12%; HCV inh: 11%; Shiga toxin inh: -11; CHX counter: -2; Pf growth 96h: -2%; Pf growth 48h: 5%

What do the screens show for `Cc1cc(C(=O)CN2CCN(CC(=O)Nc3ccc(F)cc3)CC2)c(C)n1C1CC1`?
AMA1-RON2 inh: 6%[11.6 µM]; HCV inh: -5%; Pf growth 96h: -7%; Pf growth 48h: inconclusive

What do the screens show for `Cn1c(=O)c2c(nc(CN3CCN(Cc4ccccc4)CC3)n2Cc2ccc(Cl)cc2)n(C)c1=O`?
AMA1-RON2 inh: -5%; HCV inh: inconclusive; Shiga toxin inh: -18; CHX counter: -8; Pf growth 96h: 2.6µM*

How did CCOC(=O)C(NC(=O)c1ccc(OC)cc1)(OCC1(CC)COC1)C(F)(F)F (configuration not stated) do in these assays?
AMA1-RON2 inh: 17%; HCV inh: 10%; Shiga toxin inh: -28; CHX counter: -3; Pf growth 96h: 13µM*; Pf growth 48h: 13µM*

What do the screens show for `Cc1csc(SCC(=O)Nc2cc([N+](=O)[O-])ccc2F)n1`?
AMA1-RON2 inh: -10%; HCV inh: -6%; Pf growth 96h: inconclusive; Pf growth 48h: inconclusive

How did COc1cc(C(C[N+](=O)[O-])c2c(C)[nH]c3ccccc23)cc(OC)c1OC (configuration not stated) do in these assays?
AMA1-RON2 inh: -9%; HCV inh: inconclusive; Shiga toxin inh: 6; CHX counter: 1; Pf growth 96h: 12%; Pf growth 48h: 13µM*

Results for CCCOC(=O)c1cc(-c2ccc(C=O)o2)ccc1Cl ?
AMA1-RON2 inh: -9%; HCV inh: 6%; Shiga toxin inh: 31; CHX counter: 29*; Pf growth 96h: inconclusive; Pf growth 48h: 13%

How did CN(Cc1ccccc1)CC1C2CCC(C2)C1O (configuration not stated) do in these assays?
AMA1-RON2 inh: 17%; HCV inh: 12%

Results for COCCn1c(SCC(=O)N2CC(C)OC(C)C2)nc2c([nH]c3ccccc32)c1=O (configuration not stated) ?
AMA1-RON2 inh: 5%; HCV inh: 21%; Shiga toxin inh: 5; CHX counter: -2; Pf growth 96h: inconclusive; Pf growth 48h: inconclusive

Results for CCCn1c(SCC(=O)N2CCc3ccccc32)n[nH]c1=O ?
AMA1-RON2 inh: 8%; HCV inh: 20%

What do the screens show for `COc1cccc(C(=O)OCCNC(=O)c2cccnc2)c1`?
AMA1-RON2 inh: -5%; HCV inh: -2%; Shiga toxin inh: -9; CHX counter: 8; Pf growth 96h: -21%; Pf growth 48h: -1%

How did O=C(Nc1cccc(-c2cn3c(n2)SCC3)c1)c1ccc2ccccc2n1 do in these assays?
AMA1-RON2 inh: 53%; HCV inh: -59%; Shiga toxin inh: 133*; CHX counter: 45*; Pf growth 96h: inactive; Pf growth 48h: 88%

What do the screens show for `CCOc1cc(C(=S)N2CCOCC2)ccc1OS(=O)(=O)c1ccc(NC(C)=O)cc1`?
AMA1-RON2 inh: -1%; HCV inh: 7.1µM*; Shiga toxin inh: -9; CHX counter: 13; Pf growth 96h: -24%; Pf growth 48h: 0%
